This is part of a sample that, as a whole, favours compounds with a hit. Of some 79,000 tested, about 15% had one in any assay. Rule as the data show it: active = growth inhibition above about 70%; inactive = the rest.
Tests used:
[1] = NCI Yeast Anticancer Drug Screen. Data for the rad50 strain (AID 155);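 also: 0% = growth of vehicle-only cultures of the same strain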; settings: S. cerevisiae rad50 strain growth inhibition; at 50.0 µM; active compounds read high
Method in brief: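 Yeast carrying a defined DNA repair defect were exposed to test compounds, and growth was compared with vehicle-treated controls to give percent inhibition.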

[2] = NCI Yeast Anticancer Drug Screen. Data for the mec2-1 strain (AID 157); settings: S. cerevisiae mec2-1 strain, at 50.0 µM, active compounds read high
Method in brief: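 Each compound was tested on mec2-1 yeast, a strain altered in DNA damage repair or cell cycle control. Growth inhibition is reported relative to vehicle.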

[3] = NCI Yeast Anticancer Drug Screen. Data for the sgs1 mgt1 strain (AID 161);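 also: 0% = growth of cultures given vehicle only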; settings: S. cerevisiae sgs1 mgt1 strain, at 50.0 µM, active compounds read high
Method in brief: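 Read-out: growth inhibition vs vehicle controls. Cells: mutant yeast strain deficient in DNA damage repair.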

[4] = NCI Yeast Anticancer Drug Screen. Data for the cln2 rad14 strain (AID 165);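 also: 0% = growth equal to vehicle treated cultures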; settings: S. cerevisiae cln2 rad14 strain, at 50.0 µM, active compounds read high
Method in brief: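 Test compounds were added to cln2 rad14 yeast cultures; inhibition of growth was then determined by comparison with vehicle treatment.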

[5] = NCI Yeast Anticancer Drug Screen. Data for the bub3 strain (AID 167); settings: S. cerevisiae bub3 mutant strain, at 50.0 µM, active compounds read high
Method in brief: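 Compounds were applied to a genetically altered yeast strain carrying a cell-cycle control defect. Growth inhibition was scored against vehicle-treated controls.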

[6] = NCI Yeast Anticancer Drug Screen. Data for the mlh1 rad18 strain (AID 175); settings: S. cerevisiae mlh1 rad18 strain growth inhibition; at 50.0 µM; active compounds read high
Method in brief: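 Inhibition values reflect reduced growth of mutant yeast versus vehicle-treated controls following compound exposure; the mutations affect DNA damage repair.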

Measured: growth inhibition

C=CCn1c2c(c3ccccc3c1=O)C(=O)c1ccccc1-2
inactive: [1] 43.9% | [2] -6.5% | [3] 1.7% | [4] 30.9% | [5] -8.5% | [6] -49.9%

O=C(O)c1n[nH]nc1Cl
inactive: [1] -5.9% | [2] 0.7% | [3] 5.35% | [4] -4.2% | [5] -6.15% | [6] 19.2%

Cc1ccc(NC2=N/C(=C/c3ccccc3)C(Cl)=N2)cc1
inactive: [1] -10.1% | [2] -30.6% | [3] 16.9% | [4] 10.9% | [5] 14.3% | [6] -51%

COc1ccc2cc1Oc1ccc(cc1)C[C@@H]1c3cc(c(OC)cc3CCN1C)Oc1c(OC)c(OC)cc3c1[C@H](C2)N(C)CC3
inactive: [1] 22.1% | [2] -19.9% | [3] 6.25% | [4] 5.1% | [5] 9.4% | [6] -49.9%

COC(=O)C(C(=O)C(=O)Nc1c(C)cccc1C(C)(C)C)c1nc2ccc(Cl)cc2[nH]c1=O (stereo unspecified)
inactive: [1] -7.9% | [2] -26.9% | [3] -2.25% | [4] 16.9% | [5] -3.5% | [6] 12.7%

CC1(C)S[C@H](CN)N[C@H]1C(=O)OC(c1ccccc1)c1ccccc1
inactive: [1] -4.3% | [2] -13.4% | [3] 5.25% | [4] -1% | [5] -11.2% | [6] -31.9%

N#CC1(C#N)C2CCCCC23OC(=N)C1(C#N)C(c1ccco1)O3 (stereo unspecified)
inactive: [1] 15.8% | [2] 19.7% | [3] -29.2% | [4] -17.1% | [5] -41.5% | [6] -25.4%

COc1cc(C)c2c(c1C=O)Oc1c(c(C)c(O)c3c1C(O)OC3=O)OC2=O (stereo unspecified)
inactive: [1] 25.3% | [2] -7.65% | [3] 4.85% | [4] 25.6% | [6] -60.3%

COC(=O)C(/C(=N/NC(N)=O)C(=O)Nc1ccc(C)cc1)c1nc2ccc([N+](=O)[O-])cc2[nH]c1=O (stereo unspecified)
inactive: [1] 22.1% | [2] 26.3% | [3] 0.45% | [4] -48.4% | [5] -11% | [6] 42.8%

C1CCCCNCCC1
inactive: [1] -22.8% | [2] -22.2% | [3] -56.5% | [4] -3.4% | [5] -26.7% | [6] -27.3%

N#C/C=C1\C=CC(O)C(O)C1OC1OC(CO)C(O)C(O)C1O (stereo unspecified)
inactive: [1] 21.6% | [2] 7.3% | [3] 37.9% | [4] 27.6% | [5] 12.9% | [6] -62.7%

Cc1ccc(OCC2OC(n3cnc4c(Cl)nc(Cl)nc43)CC2Oc2ccc(C)cc2)cc1 (stereo unspecified)
inactive: [1] -20.4% | [2] -21.6% | [3] 23.1% | [4] 7.45% | [5] 27.4% | [6] -33.5%

N#Cc1nc(-c2cccc(-c3nc(C#N)c(N)o3)n2)oc1N
inactive: [1] 2.7% | [2] 13.7% | [3] -18.1% | [4] 7.9% | [5] -11.8% | [6] -58.6%

C=C(C)C1CC2(C)C(C)CC(OC(=O)/C(C)=C\C)CC2C(OC(=O)/C(C)=C\C)C1O (stereo unspecified)
inactive: [1] 31.2% | [2] -9.65% | [3] 31.2% | [4] -9.6% | [5] -1% | [6] -12.9%

N#Cc1c(N)oc(-c2cccc([N+](=O)[O-])c2)c1C#N
inactive: [1] 24.6% | [2] 28.9% | [3] -19.9% | [4] 10.8% | [6] -16.9%

C/C=C1\NC(=O)[C@H]2CSSCCC=C[C@H](CC(=O)N[C@H](C(C)C)C(=O)N2)OC(=O)[C@H](C(C)C)NC1=O
inactive: [1] 26.1% | [2] 35.4% | [3] 26.1% | [4] 51.6% | [5] 58.4% | [6] 33.5%

NC(=S)Nc1[nH]c(=S)nc2c1SC1=N/C(=C\c3ccco3)C(=O)N12
inactive: [1] 7.45% | [2] -13.6% | [3] 25.5% | [4] 18.1% | [5] 33.9% | [6] 28.2%

CCOC(=O)c1cc(C)nc2c1c(=O)n(-c1ccccc1)c(=O)n2CCCCN1CCN(c2ncccn2)CC1
inactive: [1] 9.75% | [2] -32.4% | [3] 12.2% | [4] 7.45% | [5] -16.9% | [6] -38.5%

From PubChem BioAssay (NCI)
